MCF10A rerep – A quantitative high throughput screen for small molecules that induce DNA re-replication in MCF 10a normal breast cells; MCF 10A DNA re-replication, Hoechst nuclear intensity, 48 h; Potency, µM (top dose mostly 46.1 µM), for the others: at the highest dose activity, positive = re-replication, hits mostly activators; actives 2.9% (n = 350,000); note: potency is the fitted concentration of half-maximal effect; % of control where 0% means no effect; nearly all actives have a fitted effect of over 50% in size
KB-V1 MDR tox – qHTS assay for MDR1-selective chemotherapeutics: Primary screen using the drug-selected MDR subline cells KB-V1. KB-V1 MDR cells viability, CellTiter-Glo, 72 h. Potency, µM (titrated, usually from 46.1 µM), hits mostly cytotoxic. actives 3.4% (n = 400,000). AID 1347076, 2019; note: potency is the fitted concentration of half-maximal effect; % is set by controls: 0 for no effect and ±100 for the full control effect; nearly all actives have a fitted effect of over 60% in size
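Drug-selected KB-V1 cells, grown in DMEM lacking phenol red with 10% FBS, receive compound titrations; after three days at 37 degrees C, surviving cell ATP is quantified by CellTiter-Glo luminescence and responses normalized and curve-fitted.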
IL-1B inflam inh – qHTS for Inhibitors of Inflammasome Signaling: IL-1-beta AlphaLISA Primary Screen; THP-1 LPS/ATP IL-1B secretion, AlphaLISA, 16 h; stronger effect = lower value; activity change, % at 57.5 µM; actives 4.7% (n = 360,000); AID 743279, 2014; in the data active = activity change below about -50%; inconclusive = mostly about -30% to -49%; note: % is set by controls: 0 for no effect and ±100 for the full control effect
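Secreted IL-1B measured by AlphaLISA bead assay after 16 h compound exposure of THP-1 cells; compounds (final up to 57.5 uM) added 1 h before LPS (250 ng/mL) and ATP (1.25 mM) stimulation; lower signal means less secretion.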
SW480 rereplic – A quantitative high throughput screen for small molecules that induce DNA re-replication in SW480 colon adenocarcinoma cells. SW480 DNA re-replication, Hoechst DNA content imaging, 48 h. Potency, µM (highest dose often 46.1 µM), for inactives: at the top dose re-replication activation, actives largely listed as activators. actives 1.8% (n = 340,000); note: potency is the fitted concentration of half-maximal effect; % of control where 0% means no effect; nearly all actives have a fitted effect of over 55% in size
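Per well, 250 cells were exposed to pinned compound for 48 hr. Nuclear DNA was visualised with Hoechst (40 min, 37 C) and total object intensity recorded by fluorescence scanning.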
KB-3-1 cytotox – qHTS assay for MDR1-selective chemotherapeutics: Primary screen using the parental adenocarcinoma cell KB-3-1; KB-3-1 viability, CellTiter-Glo ATP luminescence, 72 h; actives 1.4% (n = 400,000); Potency, µM (doses to about 46.1 µM), hits mostly cytotoxic; note: potency is the fitted concentration of half-maximal effect; % is set by controls: 0 for no effect and ±100 for the full control effect; nearly all actives have a fitted effect of over 60% in size
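Parental KB-3-1 viability, qHTS format: 72 h compound exposure, 37 °C; CellTiter-Glo; media-only wells and DMSO plates as controls; concentration-effect fits on corrected data.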
* marks the source's active call; other numbers are inactive results; i = inactive; ? = inconclusive; nt = no result given; ! = not active in a repeat. An excerpt weighted towards active compounds, which were near 9.9% of everything screened. Unless noted, calls come from the whole dose curve; as a rule, active = well fitted curve in the direction sought with a large enough effect; inconclusive = small, poorly fitted or top-dose-only effect, or another doubt; inactive = no such curve, though single readings can be large; an effect the other way counts as inactive or inconclusive.

SMILES	MCF10A rerep	KB-V1 MDR tox	IL-1B inflam inh	SW480 rereplic	KB-3-1 cytotox
C=C(C)COc1ccc2c(c1)CCC1C2CCC2(C)C(=O)C(=NO)CC12 (stereo unspecified)	?	?	-99*	?	?
Cc1cccc(-c2cc3nc(C)cc(NCCCn4ccnc4)n3n2)c1	?	i	-106*	-2%	i
O=C(CCCOc1ccccc1)N1CCN(S(=O)(=O)c2ccccc2)CC1	1%	i	-12	-2%	i
CC1=NN(c2cccc(C(=O)O)c2)C(=O)/C1=C\C=C/c1ccccc1	?	?	-103*	14%	?
COc1ccc(-c2csc(NC(=O)C3CCCCN3S(=O)(=O)c3ccccc3)n2)cc1 (stereo unspecified)	?	i	-26	10%	?
CCOc1ccc(CNS(=O)(=O)c2cc(-c3cc(C)no3)ccc2OC)cc1OC	0%	i	31	-2%	i
CCC(=O)c1c[nH]c(C(=O)NCCCN2CCOCC2)c1	-3%	?	15	-4%	i
COc1ccc(CNC(=O)NC2CCCCC2)cc1	3.7µM*	i	5	18µM*	i
CCn1c(SCc2nc3ccccc3[nH]2)nnc1-c1ccccc1OC	12%	i	4	-3%	i
CCOc1ccc(NC(=O)c2ccc(-c3cccc(Cl)c3C)o2)cc1	nt	i	nt	nt	i
CCc1nn(Cc2c(C)cc(C)cc2C)c(=O)c2cc3cc(C)ccc3n12	nt	?	nt	nt	i
Cc1ccc2[nH]c(=O)c(CN(CCCO)Cc3nnnn3Cc3ccco3)cc2c1	nt	i	nt	nt	?
Cc1ccc2c(c1)C(=O)C(=O)N2CCOc1ccccc1	19%	?	-2	4.1µM*	?
CCCN(CCC)S(=O)(=O)c1ccc(N2CCCC2=O)c([N+](=O)[O-])c1	1%	21µM*	2	-5%	i
Cc1ccccc1NC(=S)N(Cc1ccccn1)Cc1ccccc1Cl	5%	i	?	?	i
CN1CCc2c(sc3c2C(=O)NC(c2ccco2)N3)C1 (stereo unspecified)	6%	i	-2	0%	i
O=c1[nH]c2ccccc2nc1-c1c[nH]c2ccccc12	25%	i	-22	0.73µM*	i
CN(C(=O)C(C)(C)C)c1ccc(OCC(=O)N2CCc3ccccc3C2)cc1	20%	4.6µM*	-16	2%	?
CC1CCCC(C)N1C(=O)COc1ccc(F)cc1 (stereo unspecified)	15%	i	6	-15%	?
CC(C)(C)OC(=O)N1CCC(C(=O)N[C@@H](Cc2ccccc2)C(=O)O)(c2ccccc2)CC1	?	i	18	0.46µM*!	i
Nc1nc2cc3c(cc2cc1C(=O)NCc1ccc(F)cc1)OCO3	nt	i	22	nt	7.3µM*
O=c1cc(-c2ccccc2)nc(Sc2ccc([N+](=O)[O-])cc2[N+](=O)[O-])[nH]1	?	i	-63*	-139%	i
